Sampled rows, rich in hits. Any-hit rate of the full collection: about 6.2%.
Lassa entry inh – Lassa virus entry inhibition; Lassa virus pseudotype entry inhibition, cell reporter; Potency, µM (titrated, usually from 37.9 µM), without a hit: at the highest dose activity change, negative = inhibition, hits mostly inhibitors; 300,000 compounds, 1.2% hits; calls by dose curve; tested in HEK293 cells; also: potency is read from the fitted curve at half-maximal effect; nearly all actives have a fitted effect of over 50% in size
HCMV inh – inhibitors of human cytomegalovirus; HFF cells, HCMV-luciferase reporter, 72 h; active compounds read low; activity change, negative = inhibition, % at 57.5 µM; 410,000 compounds, 4.5% hits; AID 1259415; in the data active = activity change below about -60%; inconclusive = no clear call, values can overlap the other calls; inactive = above about -39%
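Inhibition of viral replication was scored as loss of reporter luminescence in HFFs infected with HCMV-luciferase (MOI 1 PFU/cell) for 72 h; compounds tested at 2 doses, normalized to buffer and Salinomycin controls.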
MARV entry inh – inhibitors of Marburg virus binding or cell entry; AID 540276; 300,000 compounds, 1.8% hits; Marburg virus pseudotyped entry inhibition, cell reporter; Potency, µM (titrated, usually from 37.8 µM), inactives show at the top dose activity change, negative = inhibition, hits mostly inhibitors; calls by dose curve; tested in HEK293 cells; also: potency is read from the fitted curve at half-maximal effect
FMDV inh – foot and mouth disease virus antiviral activity; FMDV antiviral cell-based qHTS; Potency, µM (top dose mostly 57.9 µM), for inactives: at the highest dose activity change, negative = inhibition, usual class: inhibitors; 410,000 compounds, 1.2% hits; AID 1159524; calls by dose curve; tested in HEK293T cells; also: read-out not given here; potency is read from the fitted curve at half-maximal effect; nearly all actives have a fitted effect of over 45% in size
* hit, by the source's call; ? = inconclusive; / = no result given; + = active, no number; ! = not active in a repeat; [ ] = dose if it differs, or a comment. % is scaled to controls: 0 for no effect and ±100 for the full control effect.

SMILES | Lassa entry inh | HCMV inh | MARV entry inh | FMDV inh
Cc1ccc(C)c(N2CCN(CCCNC(=O)Cn3cccc3C(=O)c3ccccc3C)CC2)c1 | ? | -94* | ? | ?
Cc1nc(-c2ccccc2)sc1C(=O)/C=C/c1ccc(Cl)cc1 | -8% | -18 | 7%[46.1 µM] | 25µM*
CCOc1ccc(-n2c(C)c(C(C)=O)c3cc(OC(C)=O)ccc32)cc1 | / | -78* | / | ?
O=C1CCC[C@H]2[C@@H](Cc3ccccc3)[C@@H](NS(=O)(=O)c3ccc(Br)cc3)CC[C@]23CCCN13 | / | -17 | / | /
COc1ccc(CCNc2ncnc3c2cnn3-c2ccc(C)c(Cl)c2)cc1 | 1%[46.1 µM] | -10 | / | -23%
CCOC(=O)C1=C(C)NC(C)=C(C(=O)OCC)C1c1c(F)c(F)c(F)c(F)c1F | 16µM* | / | ? | /
Cc1ccc(C(=O)Nc2nnc(SCC(=O)N3CCCc4ccccc43)s2)cc1 | 3.5µM* | -20 | ? | ?
Cc1nc(Cl)c(C(=O)NCc2ccccc2)c(C)c1[N+](=O)[O-] | -12%[46.1 µM] | ? | 0%[46.1 µM] | -6%
CCN(CC)CCNc1nc(SC)nc2sc3c(c12)CCN(C)C3 | ? | -20 | 7.1µM* | -6%
COc1ccc(CCNc2ncnc3c2cnn3-c2cc(Cl)ccc2C)cc1 | ? | -61* | / | 18µM*
COc1ccc(CNC(=O)CN(C)Cc2ccc(SC)cc2)cc1 | ? | 2 | -13%[46.1 µM] | -9%
Cc1ccc([C@H]2C[C@]34CN(Cc5ccccc5)S(=O)(=O)[C@H]3C[C@H]2O4)cc1 | / | -88* | / | /
Cc1cccc(C)c1NC(=O)CN(C)CCc1ccccc1 | / | 27 | / | -19%
COc1ccc(N2CCN(C(=O)CSc3nc4[nH]ncc4c(=O)n3-c3ccc(Br)cc3)CC2)cc1 | / | -63* | / | -17%
Oc1cccc2ccc(/C=C/c3ccccc3Cl)nc12 | / | -29 | / | 18%
COc1cc(/C=N/NC(=O)c2cc(-c3cccc(OC(C)C)c3)nc3ccccc23)ccc1O | 3.5µM* | -61* | 3.5µM* | -25%
Cc1ccc(CNC(=O)Cn2c(-c3cccs3)cc3cc(Cl)ccc32)cc1 | 19%[46.1 µM] | -16 | / | -18%
OCC(CO)(CO)NC(=S)Nc1cc(Cl)cc(Cl)c1 | / | -7 | / | -4%
Oc1c(N=Nc2ccccn2)ccc2ccccc12 | 1.6µM* | -101* | 4µM* | -81%
Cc1c(F)cccc1NC(=O)CCCCCC1NC(=O)NC1C (stereo not drawn) | 17% | -71* | 20% | 44%
Nc1nonc1-n1nnc(C(=O)N/N=C/c2ccc(O)cc2)c1CN1CCCCCC1 | / | -61* | / | -14%
CCCCN1CC(c2nc3ccccc3n2CCCCOc2ccccc2C)CC1=O (stereo not drawn) | 2%[46.1 µM] | -68* | ? | -25%
Oc1ccc2ccccc2c1C=NNc1ccccn1 | ? | -98* | 5.6µM* | 10%
CCOc1ccc(NC(=O)CN2C(=O)C(C)SC(C)C2=O)cc1 (stereo not drawn) | 8% | -65* | 1%[46.1 µM] | 6%
Cn1c(=O)n(C)c2cc([N+](=O)[O-])c(N3CCN(S(=O)(=O)c4ccc5ccccc5c4)CC3)cc21 | -29% | -35 | ? | /
SMILES | Lassa entry inh | HCMV inh | MARV entry inh | FMDV inh
CCn1c(=O)c2cc(C(=O)N3CCN(c4cccc(OC)c4)CC3)sc2c2ccccc21 | ? | 7 | ? | 0%
COc1ccc(OC)c(Nc2c3c(nc4ccccc24)CCC3)c1 | ? | -79* | 2.8µM* | -24%
c1ccc(-c2nnnc3ccccc23)cc1 | -26% | -30 | -34% | -1%
COC(=O)C1=C(c2ccc(F)cc2F)C[C@@H]2CC[C@H]1N2C(=O)NCc1ccc(F)cc1 | / | -9 | / | -18%
c1ccc(CN=C2NN=C(c3ccccc3)CS2)cc1 | -21% | -30 | ? | 16%
CCCCC(=O)Nc1nc(-c2ccc(S(=O)(=O)N3CCOCC3)cc2)cs1 | ? | -90* | -25% | ?
Cc1sc2nc(CSC(C)C(=O)N(C)CC(=O)Nc3ccccc3C(F)(F)F)[nH]c(=O)c2c1C (stereo not drawn) | ? | -15 | ? | 0%
CCOc1ccc2oc(C(=O)NNC(=O)c3ccccc3O)c(C)c2c1 | -8% | -72* | -4%[46.1 µM] | 23%
COc1ccc(N2CCN(S(=O)(=O)c3ccc4c(c3)CC(C)N4C(C)=O)CC2)cc1 (stereo not drawn) | -21%[46.1 µM] | -72* | / | ?
CCN(CC)C(=O)C(=O)c1cccn1-c1cccc(Cl)c1C#N | 0% | 39 | -14%[46.1 µM] | 11%
CCOC(=O)N[C@H](O)C(=O)c1cccs1 | / | / | -9% | /
Cc1onc(-c2ccccc2)c1C(=O)NCC1CCCO1 (stereo not drawn) | -2% | -14 | 19% | -11%
N#CC1(Nc2cccc(Br)c2)C(=O)Nc2ccccc21 (stereo not drawn) | 6% | 9 | -35% | ?
CC(Oc1ccc2c(-c3ccccc3)cc(=O)oc2c1)C(=O)NCCCN1CCOCC1 (stereo not drawn) | -8%[46.1 µM] | -21 | -1%[46.1 µM] | -12%
COc1ccc(Nc2ncnc3sccc23)cc1OC | 19%[46.1 µM] | 0 | 11%[46.1 µM] | 25%
COc1ccc(N2C3=C(C(=O)CC(C)(C)C3)C(c3cnn(C)c3)C3=C2CC(C)(C)CC3=O)cc1 | ? | -6 | -11%[46.1 µM] | -11%
CC(C)(C)c1cc(CCC(=O)N2CCNCC2)c(C(C)(C)C)cc1O | -24% | -2 | 15µM* | -17%
N#CC1=C(N)OC2=C(CCc3ccccc32)C1c1ccccc1 (stereo not drawn) | ? | -92* | ? | ?
CCCC(c1nnnn1Cc1ccc2c(c1)OCO2)N1CCC(C(N)=O)CC1 (stereo not drawn) | -16% | -32 | -1%[46.1 µM] | 18%
Cc1cccc(C(=O)Nc2ccc(C(=O)/C=C/c3ccncc3)cc2)c1 | ? | -101* | ? | 11%
CC(C)c1ccc(S(=O)(=O)N2CCN(C(=O)Cc3ccsc3)CC2)cc1 | -5% | -13 | -3% | 9%
COc1ccc(N(C(=O)c2ccco2)C(C(=O)NC2CCCCC2)c2ccccc2)cc1 (stereo not drawn) | ? | -77* | 1% | -1%
CC1=CC(C)(C)N2C(=O)C3(SCC(=O)N3c3ccc(F)cc3)c3cc(C)cc1c32 (stereo not drawn) | -3% | -67* | ? | 18µM*
CN(C)CCNc1ccc(CO)c2oc3ccc(O)cc3c(=O)c12 | ? | -99* | ? | 2%
CC(=O)N1c2ccc(S(=O)(=O)N3CCC(C(=O)Nc4cc(C)cc(C)c4)CC3)cc2CC1C (stereo not drawn) | / | -61* | / | -24%
CCS(=O)(=O)N1CCCC(C(=O)NCC2CCCO2)C1 (stereo not drawn) | 11% | 15 | 6% | -9%
C[C@H](N)C(=O)NC[C@H]1O[C@@H](n2cnc3c(N)ncnc32)[C@H](O)[C@@H]1O | / | -75* | / | -22%
COc1cccc(C2C(C(=O)c3ccco3)=C(O)C(=O)N2CCCN2CCOCC2)c1OC (stereo not drawn) | 3%[46.1 µM] | 34 | 9%[46.1 µM] | -15%
CCc1ccc(-c2cc(C)no2)cc1S(=O)(=O)N1CCN(c2ccc(OC)cc2)CC1 | ? | -67* | ? | -23%
COc1ccc(CCNS(=O)(=O)c2ccc(N3CCCC3=O)cc2)cc1 | ? | -8 | ? | -15%
